# TDP1 cell CPT: DT40-hTDP1 cell growth loss with CPT | chicken DT40 Tdp1-/-;hTDP1 cells + 20 nM CPT, ATP luminescence, 48 h | Potency, µM (top dose mostly 46.2 µM), without a hit: at the highest dose activity change, negative = growth inhibition, usual class: inhibitors | 420,000 tested, 12% active | AID 686979; note: potency is the fitted concentration of half-maximal effect; % is set by controls: 0 for no effect and ±100 for the full control effect; nearly all actives have a fitted effect of over 55% in size
#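 Chicken DT40 Tdp1-/- cells complemented with human TDP1, 400 cells/well, exposed to compounds plus 20 nM camptothecin for at least 48 h at 37 C; viability read as ATP content by CellTiter-Glo luminescence.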
# DT40 TDP1 no CPT: qHTS for Inhibitors of human tyrosyl-DNA phosphodiesterase 1 (TDP1): qHTS in cells in absence of CPT. DT40 Tdp1-/- hTDP1 cells, no CPT, ATP luminescence, 48 h. Potency, µM (titrated, usually from 46.2 µM), inactives show at the highest dose activity change, negative = growth inhibition, hits mostly inhibitors. 420,000 tested, 15% active. AID 686978, 2013; note: potency is the fitted concentration of half-maximal effect; % is set by controls: 0 for no effect and ±100 for the full control effect; nearly all actives have a fitted effect of over 55% in size
#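 Luminescent ATP content (CellTiter-Glo) served as the growth readout. Knockout chicken DT40 cells expressing human TDP1 were exposed to compounds without camptothecin for a minimum 48 hr at 37 °C.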
# ASM inhibitor: blocks human secretory acid sphingomyelinase | P17405 | placental ASM, HMU-PC fluorogenic substrate, 60 min | Potency, µM (series often up to 57.5 µM), without a hit: at the highest dose activity change, negative = inhibition, most hits filed as inhibitors | 340,000 tested, 0.006% active; note: potency is the fitted concentration of half-maximal effect
# Target sequence (P17405 47-631 limits assumed): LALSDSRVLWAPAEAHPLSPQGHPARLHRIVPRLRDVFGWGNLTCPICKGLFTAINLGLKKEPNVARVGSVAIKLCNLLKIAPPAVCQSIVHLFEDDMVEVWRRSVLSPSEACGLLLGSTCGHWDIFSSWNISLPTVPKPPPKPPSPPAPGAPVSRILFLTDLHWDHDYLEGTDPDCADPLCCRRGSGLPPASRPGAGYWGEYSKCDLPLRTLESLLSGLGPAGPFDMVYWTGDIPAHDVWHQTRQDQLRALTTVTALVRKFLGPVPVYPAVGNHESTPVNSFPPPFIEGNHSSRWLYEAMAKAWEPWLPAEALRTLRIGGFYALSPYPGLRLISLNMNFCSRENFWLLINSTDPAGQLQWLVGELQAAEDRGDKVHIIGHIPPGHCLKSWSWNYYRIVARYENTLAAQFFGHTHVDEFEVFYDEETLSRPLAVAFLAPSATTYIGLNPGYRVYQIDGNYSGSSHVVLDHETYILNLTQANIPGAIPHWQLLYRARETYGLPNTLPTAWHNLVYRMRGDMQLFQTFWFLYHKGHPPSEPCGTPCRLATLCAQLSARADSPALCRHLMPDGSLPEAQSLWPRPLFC
#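 Human placenta-derived ASM enzyme was preincubated with compound for 10 minutes at room temperature, then given fluorogenic substrate HMU-PC0 (9 uM final) for 60 minutes at 37 °C; a pH 10 stop preceded fluorescence reading at Ex 386/Em 447 nm.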
# TGFb SMAD3 inh: TGF-b pathway inhibition. HepG2 CAGA-GFP TGF-b/SMAD3 reporter, GFP fluorescence, 18 h; TGF-beta stimulated, 500 pg/mL final. Potency, µM (top dose mostly 46.1 µM), for inactives: top-dose activity, negative = inhibition, most hits filed as inhibitors. 410,000 tested, 1.2% active; note: potency is the fitted concentration of half-maximal effect; % is set by controls: 0 for no effect and ±100 for the full control effect; nearly all actives have a fitted effect of over 65% in size
#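 First, reporter cells (HEPG2 CAGA-GFP) rested 2 h at 37 degrees C. Next, compounds were pinned in and TGF-beta added to 500 pg/mL final. After 18 h, GFP was imaged per cell and summed per well.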
# HepG2 viability: HepG2 cytotoxicity, counter-screen for TGF-b inhibitors; AID 588856; 410,000 tested, 0.76% active; HepG2 CAGA-GFP viability, ATP luminescence, 18 h; Potency, µM (top dose mostly 46.1 µM), for inactives: at the top dose activity change, negative = cytotoxicity, usual class: cytotoxic; note: potency is the fitted concentration of half-maximal effect
#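 HepG2 CAGA-GFP cells (1000/well, DMEM with 1% FBS) received compound, then TGF-beta at 500 pg/mL final, and were incubated 18 hours at 37 degrees C. Viability was read by CellTiter-Glo luminescence. Media-only wells were set as complete cell-killing and DMSO as no toxicity.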
# IL1B secr inh: blocks inflammasome-driven IL-1 beta release; THP-1 LPS/ATP IL-1B secretion, AlphaLISA, 16 h; stronger effect = lower value; 360,000 tested, 4.7% active; activity change, % at 57.5 µM; in the data active = activity change below about -50%; inconclusive = mostly about -30% to -49%; note: % is set by controls: 0 for no effect and ±100 for the full control effect
#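 THP-1 cells pretreated 1 hr with compounds (up to 57.5 uM final), then stimulated with LPS (250 ng/mL final) plus ATP (1.25 mM final); secreted IL-1B measured by AlphaLISA after 16 hr, decreased signal indicating inhibition.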
# Starred values were filed as active, the others as inactive; i = inactive; u = inconclusive; x = no result given. Rows were chosen to be rich in hits. Some 19% of all compounds tested hit in one or more screens of this group. Unless noted, calls come from the whole dose curve; as a rule, active = well fitted curve in the direction sought with a large enough effect; inconclusive = small, poorly fitted or top-dose-only effect, or another doubt; inactive = no such curve, though single readings can be large; an effect the other way counts as inactive or inconclusive.
SMILES,TDP1 cell CPT,DT40 TDP1 no CPT,ASM inhibitor,TGFb SMAD3 inh,HepG2 viability,IL1B secr inh
CCOc1ccc(NC(=O)CCC(=O)Nc2cc(OC)c(NC(=O)c3ccco3)cc2OC)cc1,11%,-18%,-7%,-1%,1%,4
CN(C)CCN(Cc1ccco1)C(=O)c1oc2ccccc2c1NC(=O)COc1ccccc1,u,-1%,0%,6%,-15%,-50*
CC1=C(C(=O)N(C)C)CC(CC(=O)NCc2cccs2)C(=O)N1CCC1=CCCCC1 (stereo unspecified),-8%,u,x,2%,-11%,-18
O=S(=O)(NCc1ccc(Cl)cc1)c1ccc(-c2cnc(C3CC3)o2)cc1,u,u,x,u,-21%,x
COc1cc(CNCCO)cc(Br)c1OCc1ccccc1Cl,23µM*,u,-4%,u,-127%,-15
O=C1NC(=O)/C(=C\c2ccccc2OCc2cccc([N+](=O)[O-])c2)N1,-20%,-12%,0%,-10%,3%,1
COc1ccc(Cc2noc(CN3CCC(c4ccncc4)CC3)n2)cc1OC,21µM*,23µM*,2%,-9%,11%,43
Cn1c(=O)c2[nH]c(COc3ccc(C(C)(C)C)cc3)nc2n(C)c1=O,8.2µM*,4.6µM*,-11%,-18%,-43%,38
CCOC(=O)C(C)NC(=O)C1CCN(c2ncnc3c2nc2n3CCCCC2)CC1 (stereo unspecified),u,-27%,x,7%,7%,x
Cc1ccc(C)c(NC(=O)CSc2cn(CC(=O)N3CCCCC3)c3ccccc23)c1,u,u,x,0%,-9%,x
Cc1ccc(NC(=O)CN(C)C(=O)Cc2ccc(Cl)c(Cl)c2)cc1,29µM*,u,-3%,7%,-14%,-9
CCn1c2ccccc2c2cc(Nc3cc(C)nc4ncnn34)ccc21,0.92µM*,0.58µM*,-25%,u,-31%,115
c1ccc2c(c1)nc(N1CCOCC1)c1c3ccccc3[nH]c21,u,u,265%,-8%,-25%,-5
CN(Cc1ccccc1)C(=O)CCC1CCN(C(=O)CCC(F)(F)F)CC1,u,u,2%,-11%,7%,30
CC(=O)c1ccc(NC(=O)c2ccc(S(=O)(=O)N3CCCC3)cc2)cc1,u,16µM*,-2%,-10%,-13%,0
O=C(c1cccc(S(=O)(=O)N2CCOCC2)c1)N(CCc1ccccc1)Cc1ccccc1,u,u,-2%,-22%,-22%,-15
O=C(CN1C(=O)NC2(CCCCC2)C1=O)NCCc1ccc(Cl)cc1Cl,u,u,2%,-8%,-11%,-11
O=C(c1cnc2n(c1=O)CCS2)N1CCN(c2ccc(Cl)c(Cl)c2)CC1,u,u,-8%,-24%,5%,-2
CN(CC(=O)Nc1ccc(F)cc1)C(=O)COC(=O)CSc1ccc(F)cc1,-15%,-3%,0%,-5%,-1%,-4
CC(=O)Nc1c(Cl)c(Cl)c2c(c1Cl)Cc1cc(Cl)ccc1-2,u,u,-2%,u,-18%,11
CCN(CC)CCn1c2ccccc2c(=O)c2c(O)ccc(O)c21,7.3µM*,21µM*,-10%,-5%,20%,-3
CC(C)c1ccc(NC(=O)c2cc3c(=O)[nH]c4ccccc4c3n2C)cc1,6.5µM*,15µM*,x,9%,-11%,x
O=S1(=O)c2c(Oc3cccc4ccccc34)cccc2OC(COCc2ccccc2)CN1C1CCCC1 (stereo unspecified),6.5µM*,6.5µM*,1%,-6%,-3%,22
CC1CN(C(=O)c2cc(S(=O)(=O)N3CCCCC3)ccc2Cl)CC(C)O1 (stereo unspecified),16µM*,12µM*,2%,-11%,0%,33

# Screening data deposited in PubChem BioAssay by National Center for Advancing Translational Sciences (NCATS).
